Hits are enriched below; roughly 10% of the tested compounds scored in any of these assays.
KinaseGlo FLuc: blocks Kinase-Glo luciferase, a counter-screen artifact. 0.28% of 200,000 active. Q27757. Kinase-Glo luciferase, ATP luminescence, 8 min. Potency, µM (top dose mostly 38.3 µM), inactives show at the highest dose activity change, negative = inhibition, most hits filed as inhibitors; active means well fitted inhibition curve with a large enough effect; inconclusive means small, poorly fitted or top-dose-only effect; further: potency means the concentration at half of the fitted maximal effect; nearly all actives have a fitted effect of over 60% in size
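Recombinant Kinase-Glo luciferase, 10 uM ATP (linear range), luciferin; imidazole pH 7.2 / KCl / MgCl2 / Tween / BSA buffer; 8 min RT; luminescence.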
LMNA splice mod: changes lamin A minigene splicing in HeLa cells. HeLa LMNA splicing GFP/RFP minigene ratio, 48 h. Potency, µM (top dose mostly 46.1 µM), without a hit: at the top dose ratio change, negative = inhibition, hits mostly inhibitors. 0.01% of 200,000 active. AID 1487; active means well fitted inhibition curve with a large enough effect in the signal ratio, with a control signal flat, not every such curve was filed as active; inconclusive means small, poorly fitted or top-dose-only effect, or effect the other way, or a change in a side signal; the % refers to the signal ratio; further: potency means the concentration at half of the fitted maximal effect
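S3 HeLa cells stably expressing lamin A-EGFP splicing minigene plus DsRed2, 600 cells/well, 48 h compound exposure at 37C. Laser-scanning cytometry; analysed as GFP (500-530 nm)/RFP (575-640 nm) total intensity ratio; 0.5% DMSO vehicle.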
HPGD block: inhibitors of human 15-hydroxyprostaglandin dehydrogenase (HPGD) | 4.3% of 150,000 active | purified HPGD, NADH fluorescence kinetic, PGE2 substrate | Potency, µM, for the others: at the highest dose activity change, negative = inhibition, hits mostly inhibitors | P15428; further: potency means the concentration at half of the fitted maximal effect
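NADH formation kinetics: reaction with 30 uM PGE2 and 1 mM NAD+ (final), 20 nM enzyme, Tris-HCl pH 8 with Tween 20, after 15 min compound preincubation at room temperature. Fluorescence change, last versus first of five reads.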
ALDH1A1 inh: inhibitors of human aldehyde dehydrogenase 1A1. Purified ALDH1A1, NADH fluorescence, propionaldehyde substrate. AID 1030. P00352. 7.3% of 220,000 active. Potency, µM (series often up to 75.3 µM), for the others: top-dose activity, negative = inhibition, hits mostly inhibitors;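 further: potency means the concentration at half of the fitted maximal effect; plate controls were no enzyme wells and a reference inhibitor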
Target sequence (P00352 whole entry, looked up): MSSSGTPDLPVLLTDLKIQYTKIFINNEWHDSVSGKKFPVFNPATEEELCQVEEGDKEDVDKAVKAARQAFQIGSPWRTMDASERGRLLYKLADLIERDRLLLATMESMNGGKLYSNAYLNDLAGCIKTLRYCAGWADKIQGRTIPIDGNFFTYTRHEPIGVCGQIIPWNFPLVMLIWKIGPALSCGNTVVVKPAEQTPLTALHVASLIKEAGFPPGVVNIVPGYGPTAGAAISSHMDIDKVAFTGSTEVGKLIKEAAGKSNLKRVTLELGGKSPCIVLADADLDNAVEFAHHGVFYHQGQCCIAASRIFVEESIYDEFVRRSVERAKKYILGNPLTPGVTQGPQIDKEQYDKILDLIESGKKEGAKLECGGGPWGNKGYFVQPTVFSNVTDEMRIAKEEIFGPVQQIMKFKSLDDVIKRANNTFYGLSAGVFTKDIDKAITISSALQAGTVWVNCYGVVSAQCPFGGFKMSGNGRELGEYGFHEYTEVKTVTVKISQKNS
PNC assembly inh: blocks assembly of the perinucleolar compartment. 3.1% of 140,000 active. AID 2417. activity change (PNC), negative = inhibition, % at 10 µM. PC3M PTB-GFP, PNC prevalence imaging, 16 h; stronger effect = lower value;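 active means readout at or below -70, meaning at least 70% loss of cells showing the perinucleolar compartment, a nuclear body marking cancer cells; inconclusive means readout between -30 and a set limit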;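 further: plate controls were DMSO wells for no effect and camptothecin positive control wells for full effect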
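Read-out is percentage of cells bearing a perinucleolar compartment, from automated 20x imaging of fixed, Hoechst-stained PC3M PTB-GFP cells. Cells were seeded 4 h, then exposed 16 h to compound (23 nl of library stock) in duplicate plates.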
Starred values were filed as active, the others as inactive; ? = inconclusive; . = no result given; ! = not active in a repeat; [ ] = remark or other dose. Unless noted, the call rests on the fitted dose curve; in most records, active means well fitted inhibition curve with a large enough effect (not every such curve was filed as active); inconclusive means small, poorly fitted or top-dose-only effect, or another doubt; inactive means no such curve, though single readings can be large or run the other way. Unless noted, on the % scale 0 is the no-effect control and ±100 the full control effect.

SMILES	KinaseGlo FLuc	LMNA splice mod	HPGD block	ALDH1A1 inh	PNC assembly inh
O=C(OCc1nnc(-c2ccccc2)o1)c1ccc2ccccc2n1	-1%	9%	25µM*	5%	2
CC1=C(/C=C/C(C)=C/C=C/C(C)=C/CO)C(C)(C)CCC1	-1%	.	0%	25µM*!	.
Cc1ccccc1Oc1ccc(NC(=O)C2CC=CCC2C(=O)O)cc1 (centres undefined)	-2%	?	1%	2.2µM*	-83*
CCCNC(=O)c1ccc(CNc2c(N3CCC(C(=O)OCC)CC3)c(=O)c2=O)cc1	-4%	-5%	4.5µM*	?	-17
O=C(CCl)c1ccc(Cc2ncc(C(F)(F)F)cc2Cl)s1	-2%	-4%	-22%	0.71µM*	-19
CC(C)CC(=O)/C=C/n1c(=S)oc2ccccc21	-3%	?	-19%	?	54
CC12C(=O)N(Cc3ccco3)C(=O)C1C1c3ccccc3C2c2ccccc21 (centres undefined)	2%	-4%	-21%	16µM*	-6
COc1ccccc1Cc1nc2ccccc2nc1SCC(=O)NCc1ccc(F)cc1	.	14%[46 µM]	.	.	.
O=[N+]([O-])c1ccc(Nc2nc(NC3CCCCC3)nc(N3CCCC3)n2)cc1	1%	.	.	13µM*	.
COc1ccc(CCN2C(=NC(=O)CCC(=O)O)SC3CS(=O)(=O)CC32)cc1OC (centres undefined)	7%	7%	-9%	25µM*	-9
CN1/C(=C/C2CC(=O)N(c3ccc([N+](=O)[O-])cc3)C2=O)C(C)(C)c2ccccc21 (centres undefined)	-1%	15%	-20%	11µM*	?
O=C(N/N=C/c1ccc(N2CCOCC2)s1)c1ccccc1Br	-2%	?	.	14µM*	.
C=C[C@](C)(O)CCC1C(=C)CC(O)C2C(C)(C)CCCC12C (some centres undefined)	0%	-15%	-11%	-4%	.
CC1(C)CC(=O)C(N=Nc2ccc(Cl)cc2)=C(O)C1	0%	-11%	-14%	?	16
O=C(NC(=S)N(Cc1ccccc1)c1ccccn1)C1CCCCC1	-9%	1%	?	?	-103*
COC(=O)Nc1nc(-c2ccccc2)c(C(=O)c2ccccc2)s1	-2%	?	-17%	1%	-98*
CCOC(=O)c1ccc(CN(Cc2ccc(Cl)cc2Cl)S(=O)(=O)c2cccc(Cl)c2)cc1	.	6%[46 µM]	.	.	.
N#C/C(=C\c1ccc(O)c(O)c1)C(=O)OCCc1cccs1	1%	.	28µM*	-11%	.
COc1ccc(NC(=O)Cn2nnc(-c3ccccc3NS(=O)(=O)c3ccccc3)n2)cc1	-1%	?	-16%	5%	0
COc1ccccc1-n1c(=O)c2c3c(sc2n(Cc2ccccc2F)c1=O)CN(C(C)=O)CC3	.	-23%[46 µM]	.	.	.
O=C(CSc1ncccn1)NC(=O)NCc1ccco1	6%	2%[46 µM]	.	-5%	.
O=c1c2c(-c3ccc([N+](=O)[O-])cc3)csc2nc2n1CCC2	-4%	15%	22µM*	7.1µM*	-18
COc1cc(C2NC(C(=O)O)CS2)ccc1OCc1ccccc1C#N (centres undefined)	-23%	6%	-17%	8.9µM*	-6
CCCCNc1nc(C)nc2c1nc(C)n2CCC	-2%	.	-8%	3%	.
CCOc1ccc(-c2cn3c(n2)sc2cc(C(=O)NCCCN4CCCCC4)ccc23)cc1	.	-6%[46 µM]	.	.	.
SMILES	KinaseGlo FLuc	LMNA splice mod	HPGD block	ALDH1A1 inh	PNC assembly inh
Cc1nn(-c2nc3ccccc3[nH]2)c(=O)c2ccccc12	1.4µM*	-9%[46 µM]	.	-9%	.
Cc1ccccc1Nc1ncnc2c1c(-c1ccccc1)cn2-c1ccc(F)cc1	.	-8%[46 µM]	.	.	.
CC(C(=O)OCC(=O)c1ccccc1)N1C(=O)C2C3CCC(C3)C2C1=O (centres undefined)	3%	-1%[46 µM]	.	-1%	.
O=c1c(Cc2ccccc2)c(O)ccn1Cc1ccc2c(c1)OCO2	1%	-5%[46 µM]	.	2.2µM*	.
O=C(Cc1cccs1)NCc1ccccc1F	-2%	11%	25µM*	0%	-23
Cc1ccc(N2CCN(/N=C/c3ccccc3[N+](=O)[O-])CC2)cc1	-1%	.	.	16µM*	.
O=C(Cc1cccs1)NCc1ccncc1	-1%	5%	-14%	-8%	?
O=C(NN=C1CCCCC1)NC1CCCCC1	0%	-4%	-10%	?	?
Cc1cc(C)cc(N2C(=O)CC(N3CCOCC3)C2=O)c1 (centres undefined)	8%	5%	-5%	-5%	?
COc1ccc2c(c1)c1ncn(CCCN3CCOCC3)c(=O)c1n2C	-3%	-9%	?	?	7
COc1ccc(OCc2nnnn2-c2ccccc2)cc1	2%	-3%	-8%	?	-93*
COc1cccc(C2c3c(oc4ccc(C)cc4c3=O)C(=O)N2CCCN2CCOCC2)c1OC (centres undefined)	.	11%[46 µM]	.	.	.
COc1cccc2c1C(=O)c1c(O)c3c(c(O)c1C2=O)C[C@@](O)(C(=O)CO)C[C@@H]3O[C@H]1C[C@H](N)[C@H](O)[C@H](C)O1	-28%	?	-14%	?	-115*
O=C(NN=C1CCC(c2ccccc2)CC1)c1cc2c(s1)CCCC2 (centres undefined)	5%	-5%	-10%	7.9µM*	-6
COc1ccc2nc3oc(C(=O)N4CCN(c5cccc(Cl)c5)CC4)cc3cc2c1	2%	-9%	176%	178%	-87*
CC(C)C[C@@H](CC(=O)N[C@@H](CCC(=O)O)CC(=O)O)NC(=O)[C@@H]1CNCC[C@H]1NC(=O)C[C@@H](NC(=O)C[C@H](Cc1ccccc1)NC(=O)[C@@H]1CCCC[C@H]1N)C(C)C	2%	.	-8%	-9%	.
CNC(CC(=O)O)C(=O)O (centres undefined)	2%	.	-1%	-2%	.
CCOC(=O)c1ccc(NC(=O)CSc2ccc3ccccc3n2)cc1	.	-11%[46 µM]	.	.	.
CCCOc1ccc(N2C(=O)CC(N3CCN(CCN=CC4=C(O)CC(C)(C)CC4=O)CC3)C2=O)cc1 (centres undefined)	2%	.	.	?	.
O=[N+]([O-])c1ccc(/C=N/Nc2nc(N3CCOCC3)nc(N3CCOCC3)n2)cc1	5%	18%[46 µM]	.	0%	.
CCOC(=O)c1oc2ccc(Br)cc2c1NC(=O)CN1CCN(C)CC1	-1%	-9%	-17%	?	-12
CCOC(=O)c1c(C)[nH]c2ccc3c(c12)CN1CCc2cc(OC)ccc2[C@@H]1O3	-2%	.	-10%	-2%	.
CNC(=O)c1ccc(OC2CSC2)cc1	0%	6%	-5%	0%	-25
CCOC(=O)C1CCCN(Cc2cn3c(-c4ccc(Br)cc4)nnc3s2)C1 (centres undefined)	.	-21%[46 µM]	.	.	.

Screens (PubChem BioAssay)
